# Screens from PubChem BioAssay.
# Pf Dd2 growth – inhibitors of Plasmodium falciparum Dd2 growth; P. falciparum Dd2 growth, SYBR Green, 72 h; Potency, µM (highest dose often 28.9 µM), for the others: top-dose activity, negative = inhibition, usual class: inhibitors; actives 4.3% (n = 120,000); active = well fitted inhibition curve with a large enough effect;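 note: plate controls were DMSO vehicle for no effect and reference drug for full effect; nearly all actives have a fitted effect of over 65% in size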
#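 Readout: SYBR Green fluorescence, 485 nm excitation, 535 nm emission, after ~16 h lysis at 37C. Before that, Dd2-infected red cells (2.5% hematocrit) grew 72 h with compound, 29 uM top final concentration.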
# The depositor's hits bear a star; i = inactive; [ ] = dose if it differs, or a comment. The full list was thinned out, with hits kept by preference. Potency is the fitted concentration of half-maximal effect.
SMILES,Pf Dd2 growth
CCn1cc(S(=O)(=O)c2cccc(C)c2)c(=O)c2cc(F)c(N3CCCC(C)C3)cc21 (stereo not drawn),77%
O=C(NC1CCc2n[nH]c(=O)n2CC1)c1ccc2ccccc2n1 (stereo not drawn),i
CCNC(=O)O[C@@H]1CO[C@H]2[C@@H]1OC[C@@H]2NCc1ccccc1,-15%[44.1 µM]
COc1cc2c(cc1OC)C(COc1ccccc1OC)N(C(=O)c1ccc(S(=O)(=O)N(C)C)cc1)CC2 (stereo not drawn),i
Cn1nc2n(c1=O)CCN(C(=O)CCCc1nc3ccccc3s1)CC2,-17%
COc1cc(NC(=O)CCCc2nnc3n(C)c(=O)c4sccc4n23)cc(OC)c1OC,17%
CC(C)N1CCCC2(CCN(CCCC(=O)O)C2)C1=O (stereo not drawn),-9%
C[C@]1(CO)[C@H]2Cc3sc(-c4ccccc4)nc3[C@@H](CC(=O)N3CCOCC3)[C@]2(C)CC[C@H]1O,i
COc1ccc(/C=C/c2nc(C#N)c(NCc3ccc(C)cc3)o2)cc1OC,-20%
COc1ccc(NC(=O)c2cc3sc(C)c(CN4CCCCC4)c3[nH]2)cc1OC,2.2µM*
Cc1ccc(NC(=O)CN2C(=O)CCSc3ccc(S(=O)(=O)N4CCCC4)cc32)cc1C,13%
Cc1nnc2n1CCC(NC(=O)CCc1c[nH]c3ccccc13)CC2 (stereo not drawn),36%
O=c1oc2ccc(Br)cc2cc1-c1csc(-c2ccccc2)n1,23%
CN1[C@@H](CCC(=O)NCc2cccnc2)CNC(=O)[C@@H]2[C@H]1CCN2Cc1ccccc1,i
Cc1ccccc1NC(=O)COc1ccc(-c2nnc3n2CCCC3)cc1,11µM*
Cc1ccc(CN2CCCN(S(C)(=O)=O)C(c3ccccc3)CC(=O)NCC2)s1 (stereo not drawn),i
Cc1cc(C)cc(NC(=O)C2CCCN2S(=O)(=O)c2ccc3c(c2)CCCC(=O)N3)c1 (stereo not drawn),21%
CCCC(=O)N1Cc2ccccc2CC2(CCCN2CCC)C1 (stereo not drawn),8.9µM*
CCn1c(C2CCCNC2)nn(CCn2ccc(C)n2)c1=O (stereo not drawn),27%
COc1ccccc1-c1ccc(CN2CC3CCC(C2)N3c2ccc(C(F)(F)F)cc2)cc1,-24%
Cc1cccc(NC(=O)CSc2nc(-c3ccccc3Cl)nc3c2Cc2c(CO)cnc(C)c2O3)c1C,-1%
CCc1ccc(OCC(=O)NCC(c2ccc(OC)cc2)N2CCOCC2)cc1 (stereo not drawn),3.2µM*
CCc1ccc(OCC2c3cc(OC)c(OC)cc3CCN2C(=O)Cc2ccc(OC)c(OC)c2)cc1 (stereo not drawn),8.9µM*
Cc1cccc(NS(=O)(=O)c2ccc3c(c2)[C@H]2C=CC[C@H]2[C@@H](c2ccc(F)cc2)N3)c1,35%[0.594 µM]
O=C(NC1CCCC1)c1ccc2c(c1)N(Cc1c(F)cccc1Cl)C(=O)c1ccccc1S2,-19%
SMILES,Pf Dd2 growth
O=C(CCc1ccnc(N2CCOCC2)c1)NCc1cnccn1,8%
Cc1ccc(-n2c(/C=C/c3cc(Br)cs3)nc3ccccc3c2=O)cc1,11%
COc1ccc(C)cc1NC(=O)CSc1ccc(-c2ccccn2)nn1,8.9µM*
C=CCNC(=O)c1ccc2cncn2c1,-11%[44.1 µM]
Cc1ccccc1Cn1c(SCc2ccc(C(=O)NCCc3ccccc3)cc2)nc2ccncc21,7.1µM*
O=C(NCc1ccc(Cl)cc1)c1cc2cccc3c2n1CCS3,i
COc1cccc(S(=O)(=O)N2CCCC(Cn3c(C)nc4cccnc43)C2)c1 (stereo not drawn),i
Cc1cc(C)c2c(C)c(C(=O)N3CCC(c4nc5ccccc5s4)CC3)oc2c1,8.9µM*
Cc1cn2nc(C(=O)NCc3ccc(Cl)cc3)cc2c(=O)[nH]1,4%
CCCN(CCC)C(=O)C1CCN(c2ncnc3c2nc2n3CCCCC2)CC1,-20%
O=C(Cn1cc(S(=O)(=O)Cc2ccc(F)cc2)c2ccccc21)NCc1ccccc1,i
Cc1cccc(C)c1CN1CC2(COCC1=O)CN(c1ccc(C(F)(F)F)cn1)C2,-1%[44.1 µM]
Cc1cc(C)cc(N2C(=O)CSC23C(=O)N(CC(=O)Nc2ccc(F)cc2F)c2ccccc23)c1 (stereo not drawn),10µM*
COc1ccc(CN2CCC[C@H]2c2nc(-c3ccc(-n4ccnc4)nc3)no2)c(OC)c1OC,10µM*
CCOC(=O)C1CCN(CCC(=O)Nc2ccc(OC)cc2)CC1,83%
COc1cc2ncc3c(-c4ccccc4)nn(CC(=O)NC4CCCCC4)c3c2cc1OC,-24%
COc1ccc(NC(=O)c2cc3n(n2)CC(c2ccc(Cl)cc2)OC3)cc1 (stereo not drawn),i
O=C(NCc1ccncc1)c1ccc2c(c1)OCCN(c1ccccc1)C2,-17%[44.1 µM]
Cn1cc(C(=O)NCCc2ccccc2)c(=O)c2cc(S(=O)(=O)N3CCCCCC3)ccc21,13µM*
COc1cc2ccccc2cc1C(=O)N1CCN(c2nc3c(F)cccc3s2)CC1,i
O=C(COc1ccccc1)N1CC[C@H]2CC(=O)N(C3CC3)CC[C@H]2C1,i
CCc1nc2c(c(-c3ccc(O)cc3)n1)CN(Cc1ccc(F)cc1)CC2,-7%
COc1cc(OC)c(C2C=C(c3ccc(C)cc3)Nc3c(C(=O)Nc4ccccc4)cnn32)cc1OC (stereo not drawn),10µM*
CC(=O)N1CCC(C(=O)N2[C@@H]3CC[C@H]2CC(NC(=O)c2ccc(F)cc2)C3)CC1 (stereo partly drawn),-7%
COc1ccc2[nH]cc(CCNC(=O)Nc3ccc(F)cc3)c2c1,19%
SMILES,Pf Dd2 growth
Cc1nc(-c2ccccc2)sc1-c1ccc(SCC(=O)NCc2ccccc2)nn1,-12%
COc1ccc(CCNC(=O)Cn2c(=O)c3sccc3n(CC(=O)Nc3cccc(C(F)(F)F)c3)c2=O)cc1OC,32%
COc1ccc(C(C)NC(=O)CN2C(=O)NC3(CCC(C)CC3)C2=O)cc1 (stereo not drawn),i
Cn1ncc(N2CCC(C(=O)Nc3ccccc3CCc3ccccn3)C2)cc1=O (stereo not drawn),-16%
CCCN(CCC)CC(O)Cn1cc(/C=C/C(=O)c2ccc(Br)cc2)c2ccccc21 (stereo not drawn),3.2µM*
COc1ccc(NC(=O)CSc2nncn3c2cc2occc23)c(OC)c1,-10%
O=[S+]([O-])(c1cccs1)N1CCCC2(CC(Cc3ccccc3)=NO2)C1 (stereo not drawn),13%
CN1CC(=O)N(C2CCCNC2)Cc2c(NCC3CCCCC3)ncnc21 (stereo not drawn),-13%
CCOC(=O)c1ccc(OCC2c3cc(OC)c(OC)cc3CCN2C(=O)Cc2ccc(OC)c(OC)c2)cc1 (stereo not drawn),8.9µM*
Cc1noc(C)c1S(=O)(=O)NCC(=O)N1CCCCCNC(=O)CC1c1ccccc1 (stereo not drawn),10%
CCn1nc(C)cc1C(=O)NCc1cccnc1Oc1ccccc1C,-14%
Cc1cc2cccc(C(=O)N3CCn4nc(C(O)C5CC5)cc4C3)c2o1 (stereo not drawn),-4%
O=C(CSc1nc(=O)n(Cc2ccco2)c2c1CCC2)NCc1ccccc1Cl,22%
COc1ccc(CCN2C(=O)c3[nH]nc(-c4ccccc4O)c3C2c2cccc(OC)c2)cc1 (stereo not drawn),10µM*
COc1ccc(CNC(=O)CCc2c(C)c3cc4c(C)c(C)oc4cc3oc2=O)cc1OC,5%
Cn1cc(CN2C[C@H](C(=O)Nc3ccc(F)cc3)C[C@@H]2c2cccc(C(F)(F)F)c2)cn1,i
CCn1cc(C(=O)N2CCN(c3ccccc3OC)CC2)c2cc(OC)c(OC)cc2c1=O,-9%
NC(=O)C1(N2CCCCC2)CCN(c2nccc(-c3ccncc3)n2)CC1,-12%
O=C(Nc1ccc2nc(SCCOc3ccccc3Cl)sc2c1)c1cccs1,2.8µM*
O=[S+]1([O-])NC2(CCN(Cc3ccc(C(F)(F)F)cc3)C2)COc2ncccc21 (stereo not drawn),-10%
CC1CCCCN1C(=O)CSc1nnc(-c2ccccc2Cl)o1 (stereo not drawn),-18%
